Assay results: PubChem BioAssay (NCI)
About 83,000 compounds went through this panel and 20% of them were active in at least one assay; those are over-represented in the sample as a whole.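 The endpoint reported here, percent growth, reads 100 for growth as untreated, 0 for no net growth and -100 for all cells dead.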 The source made the active and inactive calls. Rule for the calls: active = growth percent below 10; inactive = the rest.

Legend:
Test in all cases: NCI-60 one-dose screen, 48 h (100 = growth as untreated, 0 = no growth, -100 = all killed)
Conditions in all cases: 10 µM unless noted
T-47D breast = test system: T-47D breast
BT-549 breast = test system: BT-549 breast
MDA-MB-435 melanoma = test system: MDA-MB-435 melanoma
SW-620 colon = test system: SW-620 colon
MCF7 breast = test system: MCF7 breast
HCT-116 colon = test system: HCT-116 colon
HCC-2998 colon = test system: HCC-2998 colon
KM12 colon = test system: KM12 colon

Measured: growth

O=C1c2ccccc2-c2c1c1c(NCCCO)nc3ccccc3c1n2Cc1ccccc1
active: BT-549 breast -37.7% | MCF7 breast -23.2% | HCT-116 colon -57.3%
inactive: T-47D breast 78.2% | MDA-MB-435 melanoma 18.2% | SW-620 colon 25.2% | HCC-2998 colon 26.1% | KM12 colon 38.3%

CCOC(=O)C1=C(C)NC(C)=C(C(=O)OCC)C1c1cc(Br)c(O)c(OC)c1
active: MDA-MB-435 melanoma -33.7%
inactive: T-47D breast 43.8% | BT-549 breast 15.3% | SW-620 colon 24.6% | MCF7 breast 29.3% | HCT-116 colon 24.5% | HCC-2998 colon 63.6% | KM12 colon 23.6%

O=C(O)CCCCCCCCCCCCCCC(=O)O
inactive: T-47D breast 110% | BT-549 breast 105% | MDA-MB-435 melanoma 109% | SW-620 colon 109% | MCF7 breast 97% | HCT-116 colon 107% | HCC-2998 colon 101% | KM12 colon 102%

COc1ccc(Nn2c(SCC(=O)Nc3nc(-c4ccc(Cl)cc4)cs3)nc(C)c2C)cc1
inactive: T-47D breast 32.9% | BT-549 breast 53.3% | MDA-MB-435 melanoma 50.4% | SW-620 colon 75.2% | MCF7 breast 20.8% | HCT-116 colon 27.8% | HCC-2998 colon 54.2% | KM12 colon 43.1%

CC(C)CCSc1nc(NNC(N)=O)c(C#N)c(-c2ccccc2)n1
inactive: T-47D breast 99.9% | BT-549 breast 46.7% | MDA-MB-435 melanoma 109% | SW-620 colon 112% | MCF7 breast 103% | HCT-116 colon 38.3% | HCC-2998 colon 102% | KM12 colon 110%

COc1ccc(/C=C/C(=O)c2ccc(Nc3ncnc4ccccc34)cc2)cc1OC
active: MDA-MB-435 melanoma 7.77% | HCT-116 colon 9.59%
inactive: T-47D breast 78.6% | BT-549 breast 56.3% | SW-620 colon 27.5% | MCF7 breast 16.1% | HCC-2998 colon 29.9% | KM12 colon 16.3%

COc1ccc(/C=N/C2=C(C#N)C(c3ccccc3[N+](=O)[O-])c3ccc4ccccc4c3O2)cc1 (stereo not drawn)
inactive: T-47D breast 79.4% | BT-549 breast 92.8% | MDA-MB-435 melanoma 98.5% | SW-620 colon 97.8% | MCF7 breast 56.4% | HCT-116 colon 83.3% | HCC-2998 colon 106% | KM12 colon 95.9%

CC(=O)c1c(C)[nH]c(-c2nc3ccc(N4CCN(C)CC4)cc3[nH]2)c1-c1ccccc1
active: MCF7 breast 7.32%
inactive: T-47D breast 20.3% | BT-549 breast 81.9% | MDA-MB-435 melanoma 19.8% | SW-620 colon 54.8% | HCT-116 colon 59.6% | HCC-2998 colon 27.8% | KM12 colon 39.7%

CCCNC(=O)Oc1ccc(/C(=C(\C)c2ccccc2)c2ccc(OCCN3CCCCC3)cc2)cc1
inactive: T-47D breast 38.7% | BT-549 breast 69.8% | MDA-MB-435 melanoma 78.8% | SW-620 colon 80.8% | MCF7 breast 27.9% | HCT-116 colon 46.5% | HCC-2998 colon 86.9% | KM12 colon 58.9%

COc1ccc(C2CC(n3nnnc3-c3ccccc3)=NN2)cc1 (stereo not drawn)
inactive: T-47D breast 46.3% | BT-549 breast 81.4% | MDA-MB-435 melanoma 50.1% | SW-620 colon 50.6% | MCF7 breast 62% | HCT-116 colon 50.7% | HCC-2998 colon 72.3% | KM12 colon 49.3%

[2H]C1([2H])NC([2H])([2H])C([2H])([2H])N(c2ccc(Nc3ncc4cc(C(=O)N(C)C)n(C5CCCC5)c4n3)nc2)C1([2H])[2H]
inactive: T-47D breast 68% | BT-549 breast 92.9% | MDA-MB-435 melanoma 68.7% | SW-620 colon 42.2% | MCF7 breast 45% | HCT-116 colon 55.3% | HCC-2998 colon 89.9% | KM12 colon 54.5%

O=C(CN1CCOCC1)Nc1ccc2ncnc(Nc3ccc(Oc4cccc(F)c4)c(Cl)c3)c2c1
inactive: T-47D breast 23.9% | BT-549 breast 86.2% | MDA-MB-435 melanoma 85.4% | SW-620 colon 100% | MCF7 breast 71.1% | HCT-116 colon 73.5% | HCC-2998 colon 101% | KM12 colon 90.1%

CC(=O)c1c[nH]c2ccc(-c3ccnc(Nc4ccc(NC(=O)c5cccc(F)c5)c(CN5CCOCC5)c4)n3)cc12
active: T-47D breast -5.6% | BT-549 breast -7.43% | MDA-MB-435 melanoma -6.37% | SW-620 colon 0.335% | MCF7 breast -0.0693% | HCT-116 colon 2.26% | HCC-2998 colon 1.41% | KM12 colon -7.43%

NC(=S)N/N=C/c1ccc(OC(=O)COc2cc(Cl)c(Cl)cc2Cl)cn1
inactive: T-47D breast 49.3% | BT-549 breast 64.3% | MDA-MB-435 melanoma 71.7% | SW-620 colon 59.6% | MCF7 breast 28.5% | HCT-116 colon 67.9% | HCC-2998 colon 63.7% | KM12 colon 70.9%

O=C1OC(=O)C2C1CC=CC2c1ccccc1 (stereo not drawn)
inactive: T-47D breast 91.5% | BT-549 breast 93.1% | MDA-MB-435 melanoma 102% | SW-620 colon 86.7% | MCF7 breast 89% | HCT-116 colon 97.3% | HCC-2998 colon 79.9% | KM12 colon 84.8%

COc1ccc(C(O)c2cc3c(N)c(C(=O)Nc4ccc(Cl)cc4)sc3nc2C)cc1 (stereo not drawn)
active: MDA-MB-435 melanoma -52.5% | KM12 colon 9.89%
inactive: T-47D breast 37.4% | BT-549 breast 66.4% | SW-620 colon 27.1% | MCF7 breast 16.6% | HCT-116 colon 21.7% | HCC-2998 colon 23%
